Test results published in PubChem BioAssay AID1159580 (chemical genetic matrix, 2015).
Out of some 5,500 compounds screened, about 2,000 (36%) were called active. Not shown: some 18% with an inconclusive outcome. No stated cut-off is given here; in the data, active means normalized growth mostly below about 0.91 (no sharp cut-off); inconclusive means no clear call, values can overlap the other calls; inactive means mostly above about 0.92. This is one part of the list.

Assay: chemical genetic growth profiling, strain panel (AID 1159580);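 further: tested at 20 µM; growth read once vehicle control cultures reached saturation at 30 °C; 1 = growth at the plate median or of vehicle wells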
Details: growth OD
[1] = S. cerevisiae deletion strains, locus YAL013W, strain DEP1, stronger effect = lower value
[2] = S. cerevisiae deletion strains, locus YDR150W, strain NUM1, stronger effect = lower value
[3] = S. cerevisiae deletion strains, locus YGR078C, strain PAC10, stronger effect = lower value
[4] = S. cerevisiae deletion strains, locus YJR075W, strain HOC1, stronger effect = lower value
[5] = S. cerevisiae deletion strains, locus YMR263W, strain SAP30, stronger effect = lower value
[6] = S. cerevisiae deletion strains, locus YNL322C, strain KRE1, stronger effect = lower value
[7] = S. cerevisiae deletion strains, locus YPL055C, strain LGE1, stronger effect = lower value

Measured: normalized growth

CCC(=O)c1c(C)c(C)c(C)c(C)c1C
inactive: [1] 0.985 | S. cerevisiae deletion strains, locus YBR229C, strain ROT2, stronger effect = lower value 0.992 | S. cerevisiae deletion strains, locus YCL061C, strain MRC1, stronger effect = lower value 0.988 | S. cerevisiae deletion strains, locus YDL101C, strain DUN1, stronger effect = lower value 0.99 | S. cerevisiae deletion strains, locus YDL134C, strain PPH21, stronger effect = lower value 0.984 | [2] 1.01 | S. cerevisiae deletion strains, locus YEL061C, strain CIN8, stronger effect = lower value 0.975 | [3] 1 | S. cerevisiae deletion strains, locus YHR030C, strain SLT2, stronger effect = lower value 0.95 | S. cerevisiae deletion strains, locus YHR087W, strain rtc3, stronger effect = lower value 0.959 | S. cerevisiae deletion strains, locus YJL187C, strain SWE1, stronger effect = lower value 0.995 | S. cerevisiae deletion strains, locus YJR043C, strain POL32, stronger effect = lower value 0.983 | [4] 0.948 | S. cerevisiae deletion strains, locus YKL190W, strain CNB1, stronger effect = lower value 0.983 | S. cerevisiae deletion strains, locus YLR039C, strain RIC1, stronger effect = lower value 1.1 | S. cerevisiae deletion strains, locus YLR058C, strain SHM2 (second series), stronger effect = lower value 0.967 | S. cerevisiae deletion strains, locus YLR085C, strain ARP6, stronger effect = lower value 1.01 | S. cerevisiae deletion strains, locus YLR262C, strain YPT6, stronger effect = lower value 1.06 | S. cerevisiae deletion strains, locus YML094W, strain GIM5, stronger effect = lower value 0.977 | S. cerevisiae deletion strains, locus YMR219W, strain ESC1, stronger effect = lower value 0.986 | [5] 0.977 | S. cerevisiae deletion strains, locus YNL153C, strain GIM3, stronger effect = lower value 0.982 | S. cerevisiae deletion strains, locus YNL298W, strain CLA4 (second series), stronger effect = lower value 0.966 | [6] 0.997 | S. cerevisiae deletion strains, locus YNR030W, strain Alg12, stronger effect = lower value 0.954 | S. cerevisiae deletion strains, locus YOL006C, strain TOP1, stronger effect = lower value 1.01 | [7] 0.971 | S. cerevisiae deletion strains, locus YPL241C, strain CIN2, stronger effect = lower value 0.986 | S. cerevisiae deletion strains, locus YPR135W, strain CTF4, stronger effect = lower value 0.976 | S. cerevisiae strains, strain wild type, stronger effect = lower value 0.988

CNC(=O)[C@H]1O[C@@H](n2cnc3c(NCc4ccc(I)cc4)nc(Cl)nc32)[C@H](O)[C@@H]1O
inactive: [1] 0.986 | S. cerevisiae deletion strains, locus YAL040C, strain CLN3, stronger effect = lower value 0.939 | S. cerevisiae deletion strains, locus YCL061C, strain MRC1 (second series), stronger effect = lower value 0.996 | [2] 1 | S. cerevisiae deletion strains, locus YDR363W, strain ESC2, stronger effect = lower value 0.944 | S. cerevisiae deletion strains, locus YER002W, strain NOP16, stronger effect = lower value 0.97 | [3] 0.99 | [4] 0.999 | [5] 0.995 | S. cerevisiae deletion strains, locus YMR307W, strain GAS1, stronger effect = lower value 1 | S. cerevisiae deletion strains, locus YNL128W, strain TEP1, stronger effect = lower value 0.981 | S. cerevisiae deletion strains, locus YNL175C, strain NOP13, stronger effect = lower value 0.962 | S. cerevisiae deletion strains, locus YNL197C, strain WHI3, stronger effect = lower value 0.98 | S. cerevisiae deletion strains, locus YNL224C, strain SQS1, stronger effect = lower value 0.997 | [6] 0.972 | S. cerevisiae deletion strains, locus YOR083W, strain WHI5 (second series), stronger effect = lower value 0.918 | [7] 0.937
